Source: PubChem BioAssay (National Center for Advancing Translational Sciences (NCATS))
TrxR1 inh: blocks rat thioredoxin reductase 1; Potency, µM (doses to about 114 µM), most hits filed as inhibitors; actives 1% (n = 390,000); recombinant rTrxR1, NADPH fluorescence consumption, selenite substrate; AID 588453; O89049; note: nearly all actives have a fitted effect of over 65% in size
Target sequence (O89049 whole entry, looked up): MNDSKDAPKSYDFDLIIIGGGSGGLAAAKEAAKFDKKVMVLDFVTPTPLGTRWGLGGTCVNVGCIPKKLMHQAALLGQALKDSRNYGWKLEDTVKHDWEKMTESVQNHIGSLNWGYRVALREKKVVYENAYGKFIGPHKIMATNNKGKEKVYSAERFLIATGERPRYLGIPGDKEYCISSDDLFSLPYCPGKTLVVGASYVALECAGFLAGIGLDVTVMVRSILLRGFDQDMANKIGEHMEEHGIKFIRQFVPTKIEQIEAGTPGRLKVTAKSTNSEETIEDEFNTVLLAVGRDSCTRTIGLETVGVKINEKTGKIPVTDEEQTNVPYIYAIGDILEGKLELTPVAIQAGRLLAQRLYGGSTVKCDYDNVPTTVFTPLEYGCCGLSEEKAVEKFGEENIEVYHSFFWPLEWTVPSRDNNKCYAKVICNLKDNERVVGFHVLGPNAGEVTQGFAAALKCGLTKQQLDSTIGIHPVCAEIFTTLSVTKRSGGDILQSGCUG
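Rat TrxR1 (90 nM in the dispensed reagent) was pre-reduced with 400 uM NADPH for 5 min at room temperature, then incubated with compound for 15 min. After 400 uM selenite was added, NADPH fluorescence (Ex 340/Em 450 nm) was followed for 8 min.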
Vif-APOBEC3G blk: inhibitors of Vif-APOBEC3G interaction; actives 0.076% (n = 410,000); HeLa A3G-eYFP + Vif (tagged APOBEC3G with the HIV-1 protein that degrades it), YFP fluorescence, overnight; Potency, µM (series often up to 46.1 µM), actives largely listed as inhibitors; Q9HC16; note: nearly all actives have a fitted effect of over 60% in size
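Read-out is eYFP fluorescence (Ex 488/Em 500-530) from Vif-expressing HeLa A3G-eYFP cells; more signal means A3G escaped Vif-mediated degradation. Cells plated overnight, compound pinned in, incubated overnight at 37 deg C.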
VDR inhibitor: inhibitors of human vitamin D receptor. P11473. VDR-SRC2-3 peptide fluorescence polarization, 2 h. Potency, µM, usual class: inhibitors. actives 0.93% (n = 400,000)
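VDR–SRC2-3 interaction, FP format. Cmpds 23 nl via pintool, brief spin, 2 h ambient incubation.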
Vif-APOBEC3F blk: blocks the Vif interaction with APOBEC3F. HeLa A3F-eYFP + Vif (tagged APOBEC3F with the HIV-1 protein that degrades it), YFP fluorescence increase. Potency, µM (titrated, usually from 46.1 µM). actives 0.2% (n = 390,000); note: nearly all actives have a fitted effect of over 65% in size
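HeLa cells stably expressing A3F-eYFP plus Vif, plated and incubated overnight at 37 deg C, then exposed to compounds overnight at 37 deg C. Blocked degradation read as raised yellow fluorescence (Ex 488/Em 500-530).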
TrxR1 substrate: is turned over as a substrate by rat TrxR1. O89049. purified TrxR1 substrate turnover, NADPH consumption readout. Potency, µM (series often up to 114 µM). actives 0.01% (n = 390,000). AID 588456; note: nearly all actives have a fitted effect of over 50% in size
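Rat TrxR1, dispensed at 90 nM, was prereduced with 400 uM NADPH (final) for 5 min at ~22 deg C, then incubated with compound 15 min before 400 uM selenite. A first-read NADPH fluorescence drop versus no-compound background flagged substrates.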
Numbers stand for hits; – = inactive; ? = inconclusive; · = no result shown; [ ] = another dose, or the depositor's remark. Only some compounds are listed: those with a hit (about 1.8% of all), similar ones and a draw of the others. Calls come from the whole dose curve; as a rule, active = well fitted curve in the direction sought with a large enough effect; inconclusive = small, poorly fitted or top-dose-only effect, or another doubt; inactive = no such curve, though single readings can be large; an effect the other way counts as inactive or inconclusive.

SMILES | TrxR1 inh | Vif-APOBEC3G blk | VDR inhibitor | Vif-APOBEC3F blk | TrxR1 substrate
Cc1cc(C)cc(NC(=S)NC(=O)C2CC2)c1 | ? | – | – | 13µM | –
O=[N+]([O-])c1ccc(C=Nc2ccccc2)cc1 | · | – | · | · | ·
Cc1ccc(C)n1-c1sc2c(c1C(=O)O)CCCC2 | – | – | – | – | –
O=C(CSc1nnc(-c2ccco2)c(-c2ccco2)n1)c1ccccc1 | 12.6µM | – | ? | ? | –
COc1ccccc1N(C)C | – | – | · | · | –
CCc1ccc(NC(=O)CSc2ccc(-c3ccco3)nn2)cc1 | ? | – | 79.4µM | – | –
COc1ccccc1NC(=O)/C=C\c1ccco1 | 3.5µM | – | ? | ? | –
COc1ccc(/C=N\N=C2/SC(CC(=O)O)C(=O)N2c2ccc(O)cc2)cc1OC (centres undefined) | – | – | – | – | –
O=C(Nc1ccc2nc3n(c(=O)c2c1)CCCCC3)c1c(F)ccc([N+](=O)[O-])c1F | 50µM | ? | ? | – | –
Cc1ccc(S(=O)(=O)CCC(=O)Nc2cccc(C)c2)cc1 | – | – | – | – | –
CCOc1cc(C=O)cc(N=Nc2cccc([N+](=O)[O-])c2)c1O | ? | – | – | – | –
CC(/C=C/c1ccco1)=N/NC(=O)Cc1cccs1 | 40µM | – | – | – | –
Oc1ccccc1-c1nnc(COc2ccc(Cl)cc2Cl)o1 | – | – | 79µM | – | –
Cc1ccccc1C(=O)N=c1ccn(-c2nc3ccccc3nc2NS(=O)(=O)c2ccc(F)cc2)cc1 | – | – | – | ? | –
O=C(CC1SC(=O)N(c2ccccc2)C1=O)Nc1ccc(Cl)cc1 (centres undefined) | – | – | 40µM | – | –
COc1ccccc1NC(=O)c1sc(-c2ccc(Cl)cc2)cc1N | – | – | – | – | –
CN(C)c1ccc(/C=C/c2ccc3cc(N)ccc3n2)cc1 | – | – | · | · | –
Cc1ccc(NC(=O)c2nnn(CC(=O)Nc3ccc(C)c(Cl)c3)c2N)c(C)c1 | – | – | – | – | –
C[S+](C)CC[C@H](N)C(=O)O | · | · | – | · | ·
CCC(C)Nc1ccc(NC(C)CC)cc1 (centres undefined) | 20µM | – | ? | – | ?
Cc1oc(=O)c(NC(=O)c2cccc(Cl)c2)cc1C(=O)c1ccccc1 | 35.5µM | ? | 39.8µM | – | –
COc1ccc(Nc2ccccc2C(=O)O)cc1 | – | – | – | – | –
O=C1Cc2ccccc2C1=C1C=c2ccccc2=C1 | ? | – | · | · | –
COc1ccc(CCNC(=O)CCCCn2c(=O)c3ccccc3n(Cc3ccc(Cl)cc3)c2=O)cc1OC | – | – | – | – | –
OC(Br)C(O)C(O)N1CCCc2ccccc21 (centres undefined) | – | – | · | · | –
SMILES | TrxR1 inh | Vif-APOBEC3G blk | VDR inhibitor | Vif-APOBEC3F blk | TrxR1 substrate
O=S(=O)(Nc1nc2ccccc2nc1OCC(F)(F)F)c1cccs1 | – | – | – | 25.1µM | –
O=C(O)c1ccc(N/N=C/C2=C(N3CCOCC3)C(=C\c3ccccc3)/CC2)cc1 | – | – | ? | ? | –
COc1cc(C(=O)Nc2ccncc2)c([N+](=O)[O-])cc1OC | – | – | – | – | –
O=C(CSc1ccc(-c2ccco2)nn1)NCc1ccc(Cl)cc1 | 28.2µM | – | – | – | –
O=C(NC(=S)N1CCN(C2CCCCC2)CC1)c1ccccc1 | – | – | – | 22.4µM | –
CCOC(=O)C(=Cc1ccc(-n2cncn2)cc1)C(=O)OCC | 22.4µM | ? | 15.8µM | – | –
OCc1cc2c(cn1)[nH]c1ccccc12 | · | · | – | · | ·
CCCOc1ccc(N2C(=O)CC(N(O)c3ccccc3)C2=O)cc1 (centres undefined) | 7.94µM | – | – | – | –
COC(=O)C[C@H]1c2ccccc2S(=O)(=O)N1c1ccc(N(C)C)cc1 | – | – | · | · | –
Cc1cccn2c(=O)c(C(=O)NCCc3ccc(S(N)(=O)=O)cc3)c(O)nc12 | – | – | – | – | –
CCOc1ccc(S(=O)(=O)N(C(=O)c2ccncc2)c2ccc3oc(C)c(C(=O)OC)c3c2)cc1 | – | – | – | – | –
CCOC(=O)c1cnc2c(F)ccc(F)c2c1Sc1ccccc1 | 56.2µM | – | ? | – | –
O=[N+]([O-])c1cc(O)c2ncccc2c1 | – | 11.2µM | – | – | –
CCn1c(SCC(=O)c2ccc3c(c2)OCCO3)nnc1-c1ccco1 | 50µM | – | – | – | –
CCOC(=O)c1c(-c2ccccc2)csc1NC(=O)c1cc(-c2cccc(Cl)c2)on1 | – | – | ? | – | –
Nc1nc(SCc2ccccc2Cl)nc2nc3c(cc12)CCCC3 | – | ? | – | ? | –
O=[N+]([O-])c1ccc(N2CCCCC2)cc1N1CCOCC1 | – | – | – | – | –
O=S1(=O)Nc2c(ccc3cccnc23)-c2ccccc21 | – | 7.08µM | – | – | –
CCc1cccc(NC(=O)CCS(=O)(=O)c2ccc(Br)cc2)c1 | – | – | 79µM | – | –
CCOC(=O)c1c(C)[nH]c(C)c1C(=O)COC(=O)/C=C/c1ccco1 | 20µM | – | – | – | –
Cc1cnc2c3c(cc(Cl)c2c1)-c1ccccc1S(=O)(=O)N3 | 31.6µM | ? | ? | · | –
COc1ccc(C2/C=C\CN(Cc3ccccc3)C(C)C(=O)N2Cc2ccc(F)cc2)cc1 (centres undefined) | – | – | – | · | –
CCCCCCOc1ccc(C(CC(=O)O)C(N)=O)cc1 (centres undefined) | – | – | – | · | –
CCOC(=O)c1c(NC(=O)c2ccc(S(=O)(=O)N3CCC(C)CC3)cc2)sc2c1CCN(C)C2 | – | ? | – | 10µM | –
O=C1C=CC(=O)C(C2=C3C(=O)N(CCc4ccccc4)CC(=O)N3CCC2)=C1 | 3.2µM | ? | 32µM | – | –
SMILES | TrxR1 inh | Vif-APOBEC3G blk | VDR inhibitor | Vif-APOBEC3F blk | TrxR1 substrate
CCN(CCO)C1CC(=O)N(c2ccccc2C)C1=O (centres undefined) | 50.1µM | – | – | – | –
Cc1ccc(OCC(=O)NC2=NCCS2)cc1 | – | – | – | – | –
Cc1c(C)c2c(OCC(=O)N3CCC(C(=O)NCC(C)C)CC3)cc3c(c2oc1=O)CCC(C)(C)O3 | – | – | – | – | –
CCOC(=O)c1nnn(-c2ccc([N+](=O)[O-])cc2[N+](=O)[O-])c1C | – | – | – | – | –
O=C(NNS(=O)(=O)c1ccccc1)c1ccc([N+](=O)[O-])cc1 | – | – | – | – | –
c1cc(N2CCCC2)ccc1C(c1nnnn1C1CCCCC1)N1CCOCC1 (centres undefined) | 7.1µM | – | – | – | –
Cc1noc(C)c1-c1cncnc1NCc1cccnc1 | · | · | – | · | ·
COC(=O)N1CCc2c(sc(NC(=O)C3COc4ccccc4O3)c2C(N)=O)C1 (centres undefined) | – | ? | 89.1µM | – | –
